USP30 inh – human USP30 deubiquitinase inhibition; Q70CQ3; hit rate 5.3% among 47,000; inhibition, % at 25 µM; purified USP30, Ub-rhodamine cleavage fluorescence
USP17 inh – human USP17-like deubiquitinase inhibition; hit rate 6.5% among 47,000; inhibition, % at 50 µM; purified USP17, Ub-rhodamine cleavage fluorescence, 3 h; A8MUK1; AID 1645855
Target sequence (A8MUK1 whole entry, looked up): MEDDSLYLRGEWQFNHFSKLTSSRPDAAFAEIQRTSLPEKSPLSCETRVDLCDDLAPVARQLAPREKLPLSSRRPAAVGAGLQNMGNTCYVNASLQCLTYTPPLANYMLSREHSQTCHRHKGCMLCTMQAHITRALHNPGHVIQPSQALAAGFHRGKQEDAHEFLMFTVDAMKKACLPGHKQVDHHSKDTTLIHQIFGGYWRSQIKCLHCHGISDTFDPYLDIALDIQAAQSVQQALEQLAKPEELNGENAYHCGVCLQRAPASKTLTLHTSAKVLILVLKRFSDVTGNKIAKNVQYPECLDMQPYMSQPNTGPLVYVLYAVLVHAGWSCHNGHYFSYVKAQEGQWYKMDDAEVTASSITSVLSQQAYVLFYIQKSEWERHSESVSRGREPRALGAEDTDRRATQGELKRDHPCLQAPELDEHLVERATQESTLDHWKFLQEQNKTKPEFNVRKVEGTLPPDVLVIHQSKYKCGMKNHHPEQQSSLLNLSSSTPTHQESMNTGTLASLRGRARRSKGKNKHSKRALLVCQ
USP28 inh – inhibitors of human USP28 deubiquitinase | inhibition, % at 25 µM | purified USP28, Ub-rhodamine cleavage fluorescence, 30 min | hit rate 3% among 47,000 | Q96RU2
Starred values were filed as active, the others as inactive; i = inactive; . = not tested or not shown. Sampled rows, rich in hits. Any-hit rate of the full collection: about 11%. No stated cut-off is given here; in the data, active means inhibition above about 30%; inactive means the rest.

SMILES	USP30 inh	USP17 inh	USP28 inh
COc1ccc(-n2c(CN3CCC(C(N)=O)CC3)nc3ccc([N+](=O)[O-])cc3c2=O)c(OC)c1	-65	-3	3
COc1ccc2nc(N3CC(C(=O)Nc4ccc(C(N)=O)cc4)C3)sc2c1	62*	65*	32*
Cc1cc(Cl)c2c(c1)[C@]1(C(=O)N2)N2CCC[C@H]2[C@@H](C(=O)c2cc3ccccc3o2)[C@]12C(=O)Nc1ccccc12	-48	63*	-19
COc1ccc(NC(=O)Cn2c(=O)n(-c3ccc(CC(=O)NCCc4ccccc4)cc3)c(=O)c3ccccc32)cc1	19	16	11
CCN1CCN(c2nc(NCc3ccco3)c3ccccc3n2)CC1	-15	-18	-9
COc1ccc(-c2nc(-c3nnn(-c4ccc(C)cc4)c3C)no2)cc1OC	22	17	15
O=C(CCCn1c(=O)[nH]c2ccccc2c1=O)N1CCN(c2ccc(Cl)cc2)CC1	41*	-11	3
Cc1ccc(CNC(=O)c2nc(-c3ccc4c(c3)OCC(=O)N4C)no2)cc1	41*	19	-10
CCn1ccc(C(=O)N2CCCn3nc(-c4ccc(Cl)cc4)cc3C2)n1	-7	-16	2
CC(=O)c1cccc(NC(=O)c2ccc3[nH]c4c(c3c2)CC(C)CC4)c1 (configuration not stated)	-6	54*	16
COc1ccc(C(=O)Nc2cccn3cnnc23)cc1OC	-45	-9	-7
CCc1cccc(NC(=O)c2cn(CC)c3nc(C)ccc3c2=O)c1	-113	-29	-29
COc1ccc(CNC(=O)c2nc(-c3cn(-c4ccccc4)nc3C)no2)cc1	5	4	11
COc1cc2ncnc(NCc3cccnc3)c2cc1OC	6	4	1
CCn1cc(S(=O)(=O)N2CCc3nc(-c4ccc(Cl)cc4)ncc3C2)cn1	11	0	0
COc1ccc(C(=O)N2CCCC(c3ncc(C)[nH]3)C2)cn1 (configuration not stated)	7	-5	-8
O=C(O)c1ccccc1CN1C(=O)C2CCCN2C(=O)c2ccccc21 (configuration not stated)	27	11	9
CC(=O)N1CCc2cc(S(=O)(=O)NC(C(=O)Nc3nc4ccc(C)cc4s3)C(C)C)ccc21 (configuration not stated)	2	7	0
CCOc1ccccc1-c1nc(-c2cn(Cc3ccc(F)cc3)nn2)no1	58*	64*	-1
COc1cc(NC(=O)Cn2c(=O)n(-c3ccc(CC(=O)NCc4ccco4)cc3)c(=O)c3ccccc32)cc(OC)c1	9	4	9
COc1ccccc1CN(C(=O)c1cnccn1)C(C(=O)Nc1ccc(F)cc1)c1ccccc1F (configuration not stated)	7	17	8
CCOc1c(OC)cccc1C1CN2C(=O)CN(CCN3CCOCC3)C(=O)[C@]2(C)c2[nH]c3ccccc3c21 (some centres not stated)	-49	-21	-30
Cc1cccc(OCc2cc(-c3ccccc3)no2)c1C	16	18	48*
COc1ccc(CCNC(=O)c2sc(NC3CC3)nc2C)cc1	7	8	25
N#Cc1ccc(-c2ccc(S(=O)(=O)C3CCN(C(=O)c4ccc(F)cc4F)CC3)cc2)cc1	26	8	15
SMILES	USP30 inh	USP17 inh	USP28 inh
Cc1ccc(C)c(CSc2ncnc3nc[nH]c23)c1	-8	-6	40*
CCOC(=O)c1cnn(-c2nc(-c3ccccc3)c(S(=O)(=O)c3ccc(Cl)cc3)s2)c1C(F)(F)F	20	14	2
CCOc1ccccc1C(=O)Nc1ccc(-c2nccs2)cc1	31*	13	5
Cc1ccc(NC(=O)c2nnc(C3CCCN3C(=O)C3CCC3)s2)cc1 (configuration not stated)	33*	14	15
CN1CCC2(Cc3ccccc3CN(C(=O)Cc3ccc(O)cc3)C2)C1 (configuration not stated)	.	-3	.
CC1=C(C(=O)OCCc2ccccc2)C(c2ccc3c(c2)OCO3)NC(=O)N1 (configuration not stated)	39*	14	34*
COc1ccc(-c2cn(-c3ccc(C)cc3)c(=O)n2CC(=O)Nc2cccc(F)c2)cc1	-275	-130	-56
O=C1COc2ccc(NC(=O)N3CCN(c4ncc(C(F)(F)F)cc4Cl)CC3)cc2N1	26	16	19
COc1ccc(S(=O)(=O)N2CCc3ccccc32)cc1C(=O)Nc1ccc2c(c1)NC(=O)C(C)O2 (configuration not stated)	-17	21	12
COC(=O)c1ccccc1NC(=O)Cn1c(=O)n(CCCC(=O)NCc2ccco2)c(=O)c2ccccc21	80*	76*	58*
CN(C)c1ncncc1N1CCC(C(=O)NCc2ccccc2)CC1	0	5	19
Cc1cc(C(=O)N2CCC3(CC2)CC[C@@]2(C(=O)N(C)C)CN(S(C)(=O)=O)C[C@@H]32)n[nH]1	-32	-48	-14
CCOc1ccccc1NC(=O)CSc1nc2nccnc2c(=O)n1Cc1ccc2c(c1)OCO2	5	-7	4
Cc1cccc(CN2C(=O)c3ccccc3Sc3ccc(C(=O)NC4CCCC4)cc32)c1	0	-6	2
Cc1ccc(-c2cc(C(F)F)n3ncc(C(=O)Nc4ccc5c(c4)OCO5)c3n2)cc1	11	22	10
Fc1ccc(-c2cc(C(F)(F)F)nc(-n3nnc4ccccc43)n2)cc1	11	16	10
CC(=O)c1cccc(NC(=O)c2ccc(S(=O)(=O)N(C)Cc3ccccc3)cc2)c1	11	44*	0
O=C(NCCc1nc2ccccc2[nH]1)c1[nH]nc2c1CCc1ccccc1-2	45*	10	18
O=C(Cc1nc(-c2ccccc2)n[nH]1)Nc1cccc(F)c1	30*	12	21
O=c1c(NCCN2CCCC2)nc2ccncc2n1Cc1ccccc1	.	66*	.
CCC(C)NC(=O)c1nc(-c2ccc3c(c2)OCC(=O)N3C)no1 (configuration not stated)	10	5	3
C[C@@H](NC(=O)Cc1ccc(F)cc1)c1nc2cc(-c3ccccc3F)ncn2n1	8	16	1
N#Cc1ccc(S(=O)(=O)Nc2ccccc2Oc2ccccc2)cc1	18	12	17
CC(=O)Nc1nsc(N2CCC(C(=O)NCc3ccccc3F)CC2)n1	12	2	15
Cc1onc(-c2ccccc2)c1CNC(=O)c1ccccc1C(=O)O	25	12	10
SMILES	USP30 inh	USP17 inh	USP28 inh
Cc1cc(C(=O)N2CC(C(=O)Nc3ccc(F)c(Cl)c3)C2)no1	10	-1	5
COc1ccc(CC(=O)Nc2ccc(C)c(S(=O)(=O)Nc3ccccc3OC)c2)cc1	4	1	0
COc1ccc(NC(=O)c2ccc(S(C)(=O)=O)cc2Cl)cc1	-14	9	46*
O=C(NCCc1ccccc1)c1ccc2c(=O)n(CCC3=CCCCC3)c(=O)[nH]c2c1	0	-9	0
COC(=O)C(NC(=O)c1cccc(NC=O)c1O)C(C)O (configuration not stated)	-6	-28	-15
Cc1cc(NC(=O)CSc2nc3c(cnn3-c3ccc(F)cc3)c(=O)[nH]2)no1	21	2	-1
O=C(c1ccc(F)cc1Cl)N(c1ccccn1)C1CCCCC1	27	.	12
CNC(=O)N1CCCC1c1nnc(C(=O)Nc2ccc(F)c(F)c2)s1 (configuration not stated)	-20	-29	0
Cc1ccc(-c2nc3c(c(SCC(=O)NCc4ccco4)n2)COC(C)(C)C3)cc1	20	41*	18

Compound activity as filed in PubChem BioAssay.
